A549 tox: counter-screen for Nrf2 inhibitors: cytotoxicity in A549 cells; A549 ARE-Fluc cells, CellTiter-Fluor viability, 18-24 h; Potency, µM (top dose mostly 46 µM), without a hit: top-dose activity change, negative = cytotoxicity, hits mostly inhibitors; 390,000 tested, 0.16% active; AID 504648; note: potency is the fitted concentration of half-maximal effect; % is set by controls: 0 for no effect and ±100 for the full control effect
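Cytotoxicity counterscreen: CellTiter-Fluor fluorescence was measured in A549 ARE_Fluc cells after 18-24 h of compound exposure in a concentration series. The subsequent BugLite luminescent read reports ARE-luciferase activity.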
LDHA block: LDHA (human) enzyme inhibition | P00338 | purified LDHA, NADH/diaphorase-resazurin fluorescence; hits give low values | activity change, % (values are at about 110 or 230 µM) | 480,000 tested, 0.15% active | AID 1347041; in the data active = activity change below about -30%; inconclusive = mostly about -25% to -30%;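 note: plate controls were DMSO wells for no effect and wells without enzyme for full effect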
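Resorufin fluorescence (ex540/em590), read at 0 and 20 min after diaphorase/resazurin addition, reports the NADH left after a 5 min room-temperature reaction of 2 nM human LDH5 with 0.06 mM NADH and 0.2 mM pyruvate.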
12-LOX inh: ALOX12 (human) lipoxygenase inhibition; 580,000 tested, 1.1% active; P18054; Potency, µM (doses to about 108 µM), without a hit: at the top dose activity change, negative = inhibition, usual class: inhibitors; purified 12hLO, xylenol orange hydroperoxide absorbance; note: potency is the fitted concentration of half-maximal effect; % is set by controls: 0 for no effect and ±100 for the full control effect
Target sequence (P18054 whole entry, looked up): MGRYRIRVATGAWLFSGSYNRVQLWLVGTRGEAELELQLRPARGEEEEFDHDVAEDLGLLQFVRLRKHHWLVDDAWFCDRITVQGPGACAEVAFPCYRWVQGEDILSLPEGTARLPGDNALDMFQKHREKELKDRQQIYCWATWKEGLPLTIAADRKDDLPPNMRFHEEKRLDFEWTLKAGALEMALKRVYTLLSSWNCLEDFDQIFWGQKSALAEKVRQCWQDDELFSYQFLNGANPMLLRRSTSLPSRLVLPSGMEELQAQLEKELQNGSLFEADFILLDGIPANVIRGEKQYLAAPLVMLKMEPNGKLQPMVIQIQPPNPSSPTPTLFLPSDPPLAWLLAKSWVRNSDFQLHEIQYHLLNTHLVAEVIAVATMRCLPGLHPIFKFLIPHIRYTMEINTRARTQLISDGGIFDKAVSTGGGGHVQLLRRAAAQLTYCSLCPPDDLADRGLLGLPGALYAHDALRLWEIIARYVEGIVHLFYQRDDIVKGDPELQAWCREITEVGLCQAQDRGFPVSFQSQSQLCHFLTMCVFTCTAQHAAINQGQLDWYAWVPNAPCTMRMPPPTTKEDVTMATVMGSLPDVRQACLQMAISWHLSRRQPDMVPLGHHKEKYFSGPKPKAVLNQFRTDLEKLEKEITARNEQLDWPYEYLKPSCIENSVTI
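Hydroperoxide product was detected by ferrous iron/xylenol orange as the 573 to 405 nm absorbance ratio. Arachidonic acid at 40 uM (final) was turned over for 30 min at room temperature by 150 nM human 12hLO, pH 7.0 Hepes buffer, after 15 min compound preincubation.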
Nrf2 activator: activators of Nrf2 (ARE) signaling | Potency, µM (titrated, usually from 46.1 µM), for the others: top-dose activation, usual class: activators | AREc32 ARE-luciferase reporter (MCF7-derived line), luminescence, 24 h | AID 624171 | 410,000 tested, 0.31% active; note: potency is the fitted concentration of half-maximal effect; % of control where 0% means no effect; nearly all actives have a fitted effect of over 65% in size
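Reporter line AREc32 (ARE-Fluc), seeded overnight in OPTI-MEM with 5% FBS; compound pin-transferred, 24 hr at 37 deg C, 5% CO2; luminescent read-out.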
Nrf2 block: inhibitors of Nrf2 signaling. 360,000 tested, 2.1% active. A549 ARE-Fluc reporter, luciferase luminescence, 18-24 h. Potency, µM (titrated, usually from 46 µM), inactives show at the highest dose activity change, negative = inhibition, actives largely listed as inhibitors; note: potency is the fitted concentration of half-maximal effect; % is set by controls: 0 for no effect and ±100 for the full control effect; nearly all actives have a fitted effect of over 60% in size
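Nrf2 function is reported as luminescence of an ARE-controlled luciferase in A549 cells. Compounds were tested at several concentrations, and a CellTiter-Fluor read on the same wells flagged cytotoxicity.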
IDH1 R132H inh: inhibitors of human mutant IDH1 R132H. 390,000 tested, 0.093% active. O75874. IDH1-R132H enzyme, NADPH consumption, diaphorase/resazurin fluorescence. AID 602179. Potency, µM (doses to about 76.6 µM), for the others: top-dose activity change, negative = inhibition, usual class: inhibitors; note: potency is the fitted concentration of half-maximal effect; % is set by controls: 0 for no effect and ±100 for the full control effect; nearly all actives have a fitted effect of over 65% in size
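IDH1-R132H (0.5 ug/mL dispensed) in pH 7.5 Tris buffer was preincubated 30 min with compound, then given a substrate mix of 0.016 mM NADPH and 2 mM alpha-KG for 80 min at room temperature; remaining NADPH was read by diaphorase/resazurin fluorescence.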
Active calls of the source: *; ? = inconclusive; . = not tested or not shown; ! = not confirmed by another sample; [ ] = remark or other dose. Only some compounds are listed: those with a hit (about 2.7% of all), similar ones and a draw of the others. Unless noted, calls come from the whole dose curve; as a rule, active = well fitted curve in the direction sought with a large enough effect; inconclusive = small, poorly fitted or top-dose-only effect, or another doubt; inactive = no such curve, though single readings can be large; an effect the other way counts as inactive or inconclusive.

SMILES	A549 tox	LDHA block	12-LOX inh	Nrf2 activator	Nrf2 block	IDH1 R132H inh
Cc1cnc2c3c(cc(Cl)c2c1)-c1ccccc1S(=O)(=O)N3	16µM*	14	.	.	6.5µM*	.
CCOc1ccc(C(=O)Nc2ccc(Cc3ccncc3)cc2)cc1Br	?	-8	0%	3%	15µM*	-31%
CCOC(=O)c1ccc(NC(=O)c2c(NCc3sccc3C)sc3c2CCCCC3)cc1	-2%	6	11µM*	17%	.	3%
Cc1ccc(S(=O)(=O)N2CCN(CCNC(=O)c3ccccc3)CC2)cc1	.	-19	?	.	.	.
O=C(Nc1cccc(Br)c1)c1cccc(OC(=S)N2CCOCC2)c1	-2%	-3	2%	9%	16µM*	5%
NC(=O)c1ccccc1N/C=C/C(=O)c1ccco1	-5%	3	0%	?	?	1%
Cc1cc(C(=O)N2CCN(c3ccc(F)cc3)CC2)c2c(C)nn(-c3cccc(Cl)c3C)c2n1	1%	0	3%	-1%	?	18%
Cc1ccc2c(c1)sc(-c1ccc(N(C)C)cc1)[n+]2C	?	-7	?	8%	2.1µM*	10%
O=C1C2CC=CCC2C(=O)N1c1ccc(Cc2ccncc2)cc1 (stereo not drawn)	-16%	3	3%	-1%	9.2µM*	2%
COc1ccc(Cc2c(-c3ccc(F)cc3)nc3c4ccccc4ccn23)c(C)c1	.	-4	-5%	?	.	.
CCCC1NC(=O)N(Cc2cc(F)cc3cccnc23)C1=O (stereo not drawn)	.	2	?	.	.	.
FC(F)(F)c1ccccc1-c1cc(NCc2cccnc2)ncn1	.	.	45µM*	.	.	.
COc1cccc(-c2nc(CS(=O)(=O)CC(=O)Nc3cccc(C(C)=O)c3)c(C)o2)c1	-3%	-3	?	0%	?	0%
O=C(/C=C/c1ccc(O)cc1)c1ccc(NC2=C(N3CCCCC3)C(=O)c3ccccc3C2=O)cc1	?	29	-26%	6%	15µM*	6%
COC(=O)c1cc(-c2ccco2)nc2c(Cl)cccc12	.	-8	22µM*	.	.	.
NC(=O)[C@H]1CC2(CC(c3cccc(NC(=O)COc4ccc(Cl)cc4)c3)=NO2)CN1C(=O)c1ccc(Cl)cc1 (stereo partly drawn)	?	-1	?	-3%	26µM*	-3%
Cc1ccc(OCc2ccc(-c3nc(C#N)c(NC4CC4)o3)o2)cc1C	.	6	-13%	.	.	.
CCc1c(C)sc(NC(=S)Nc2nc(C)cc(C)n2)c1C(=O)OC	0%	-4	22µM*	0%	8%	-6%
COc1cccc(/C=N/NC(=O)C(=O)N/N=C/c2cccc(OC)c2O)c1O	-10%	5	-7%	1%	-14%	4%
CC[n+]1c(/C=C/C=C/N(C(C)=O)c2ccccc2)sc2cc(OC)ccc21	15µM*	-6	?	10%	-11%	-6%
CC1CCN(c2ccccc2NC(=S)NC(=O)c2cccs2)CC1	17%	1	32µM*	13%	10%	2%
CCOc1ncccc1C(=O)Nc1ccc(Cl)c(S(=O)(=O)N2CCCC2)c1	-7%	-6	17%	0%	18µM*	6%
Cc1c(C(=O)C(=O)NCc2ccc(F)cc2)c2ccccc2n1C	.	-5	4%	.	.	.
COc1ccc(/C=N/NC(N)=S)cc1OC(=O)c1cccc2ccccc12	8%	-8	16µM*	8%	-25%	-1%
CCN1CCC2(CC1)Oc1ccccc1C1CC(c3ccccc3Cl)=NN12 (stereo not drawn)	.	1	?	.	.	.
SMILES	A549 tox	LDHA block	12-LOX inh	Nrf2 activator	Nrf2 block	IDH1 R132H inh
CCN1C=CC(=C2C(=O)c3ccccc3C2=O)C=C1	-2%	-17	-13%	-3%	1.6µM*	1%
Cc1cc2cc(NS(=O)(=O)c3ccc(C)c(C)c3)ccc2[nH]1	.	-5	35µM*	.	.	.
CC(=O)c1cn(CCOc2cc(C)ccc2C)c2ccccc12	-1%	1	-25%	2%[9.22 µM]	6.5µM*	5%
COc1ccc2c(C)c(CC(=O)Nc3ccc(F)cc3F)c(=O)oc2c1OC	.	0	4%	.	.	.
Cc1ccc(C(NC(=O)NC(C)c2ccccc2)C(Cl)(Cl)Cl)cc1F (stereo not drawn)	?	-4	1%	1%	16µM*	10%
O=C1Nc2ccccc2SC(c2ccccc2)C1O (stereo not drawn)	5%	1	13µM*	1%	5%	6%
Cc1cccc(NC(=O)CSc2nnc(C)c(=O)n2N)c1	-12%	-4	16%	-2%	1%	1%
COC(=O)c1ccc(CN(c2ccccc2Cl)S(C)(=O)=O)cc1	6%	-10	-20%	0%	-26%	0%
COc1cc(C(=O)Nc2ccc3oc(-c4ccccc4)nc3c2)cc(OC)c1OC	?	-1	-13%	-3%	21µM*	7%
C/C(=N\Nc1ccc(Cl)c(C(=O)O)c1)c1ccc(Br)s1	-9%	-1	?	0%	-5%	7%
CN(c1ccccc1)S(=O)(=O)c1nnc(NC(=O)c2ccco2)s1	-3%	-13	?	0%	7.3µM*!	0%
Cc1cccc(NC(=S)NNC(=O)c2ccc(Br)cc2)c1	.	4	?	.	.	.
O=S(=O)(NCCN1CCN(S(=O)(=O)c2ccccc2F)CC1)c1ccccc1F	0%	-2	-5%	0%	-4%	0%
Cc1nc(-c2ccc(C(=O)Nc3cccc(F)c3)cc2)cs1	-1%	-8	?	-2%	?	-17%
COc1ccc2c(COC(=O)CCCN=C3NS(=O)(=O)c4ccccc43)cc(=O)oc2c1	.	8	?	.	.	.
CCNC(=O)NC(=O)C(C)OC(=O)c1nc(-c2ccccc2)oc1C (stereo not drawn)	.	3	?	.	.	.
CCC1=Nc2cc(C(=O)NC3CCC(C)CC3)ccc2Sc2ccc(C)cc21 (stereo not drawn)	-4%	1	6%	0%	?	-10%
S=C(NCc1ccco1)N1CCN(c2cccc(Cl)c2)CC1	7%	-2	?	2%	15µM*	3%
CCOC(=O)C1=C(C)OC(N)=C(C#N)C1c1cccc2ccccc12 (stereo not drawn)	.	25	?	.	.	.
O=C(Nc1nnc(S(=O)(=O)N2CCCCC2)s1)c1cccc(Br)c1	-8%	2	.	3%	26µM*	37%

Bioassay records deposited in PubChem BioAssay by National Center for Advancing Translational Sciences (NCATS).
